Hits are enriched below; roughly 6.7% of the tested compounds scored in any of these assays.
C diff growth: inhibitors of Clostridium difficile growth; Clostridium difficile clinical isolate growth, OD600, 24 h; active compounds read low; growth activity, negative = inhibition, % at 16 µg/mL (by protocol); 86,000 compounds, 0.25% hits; AID 1259249;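 active = mean growth activity at or below -80% and every replicate also at or below -80%; inconclusive = mean at or below -80% but some replicate above -80%; inactive = mean growth activity above -80%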
T cruzi growth-1: blocks T. cruzi growth in NIH3T3 culture. T. cruzi beta-gal in NIH3T3, GalScreen luminescence, 90 h. inhibition, % at 8.34 µM. AID 624255. 77,000 compounds, 5.9% hits;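 active = mean inhibition above about 93%, with at least 55% of replicates each passing it, limit read from the data, passing the limit was not always enough; inconclusive = only one of those two conditions holds; inactive = neither condition holds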
Pf Dd2 growth: inhibitors of Plasmodium falciparum Dd2 growth. P. falciparum Dd2 growth, SYBR Green, 72 h; active compounds read low. 94,000 compounds, 2.3% hits. AID 1159554. activity change, % at 10 µM; in the data active = activity change below about -80%; inconclusive = no clear call, values can overlap the other calls
T cruzi growth-2: inhibitors of T. cruzi proliferation | inhibition, % at 8.35 µM | T. cruzi beta-gal in NIH3T3, GalScreen luminescence, 90 h | 5,600 compounds, 72% hits | AID 651739 | shares compounds with T cruzi growth-1;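 active = mean replicate inhibition above about 95% and at least 55% of replicates individually reaching it, limit read from the data; inconclusive = only one of the two criteria is met; inactive = neither criterion is met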
T cruzi growth-3: Trypanosoma cruzi proliferation inhibition. shares compounds with T cruzi growth-1. T. cruzi beta-gal in NIH3T3, GalScreen luminescence, 90 h. inhibition, % at 2.09 µM. 5,600 compounds, 21% hits. AID 651740;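 active = mean inhibition above about 95%, with at least 55% of replicates also reaching it, limit read from the data; inconclusive = meets just one of the two conditions; inactive = meets neither condition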
3T3 cytotox: cytotoxicity in mouse NIH/3T3 fibroblasts | shares compounds with T cruzi growth-1 | NIH/3T3 viability, CellTiter-Glo ATP luminescence, 90 h | cytotoxicity (signal decrease), % at 8.35 µM | 5,600 compounds, 14% hits;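 active = mean signal decrease across replicates above about 35% based on untreated-well scatter, with enough replicates individually passing, limit read from the data; inconclusive = no rule stated though some were filed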
NIH3T3 tox 2: kills mouse NIH/3T3 fibroblasts | shares compounds with T cruzi growth-1 | NIH/3T3 viability, CellTiter-Glo ATP luminescence, 90 h | inhibition, % at 24.9 µM | 5,600 compounds, 56% hits | AID 651744;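 active = mean loss of cell viability signal at or above a set limit, and enough replicates individually reaching it; inconclusive = meets only the mean limit or only the replicate share; inactive = meets neither condition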
Each line names hits and unclear results; the compound was inactive in the other large screens (follow-up assays come after a bar, where shown); ! = not confirmed by another sample.

COCC(=O)N[C@H]1CC[C@@H](CC(=O)NCc2ccc(Cl)cc2)O[C@H]1CO	none
C[C@H]1CN([C@@H](C)CO)S(=O)(=O)c2ccc(-c3cccc(C#N)c3)cc2O[C@H]1CN(C)C(=O)Nc1ccccc1F	T cruzi growth-1 117 | T cruzi growth-2 103 | T cruzi growth-3 inactive | 3T3 cytotox 37 | NIH3T3 tox 2 64
C[C@@H]1CN([C@H](C)CO)C(=O)c2cc(C#CC3CCCC3)cnc2O[C@H]1CN(C)S(=O)(=O)c1cccc(F)c1	T cruzi growth-1 inconclusive | T cruzi growth-2 104 | T cruzi growth-3 inactive | 3T3 cytotox inactive | NIH3T3 tox 2 77
C[C@@H]1CN([C@@H](C)CO)S(=O)(=O)c2ccc(C3=CCCC3)cc2O[C@H]1CN(C)C	none
CO[C@H]1CN(C)C(=O)c2ccc(NS(=O)(=O)c3ccccc3)cc2OC[C@H](C)N(Cc2cccnc2)C[C@@H]1C	none
O=C(c1ccc(F)cc1)N1CC[C@@H]2[C@@H](CO)Nc3ccc(C#Cc4ccccc4F)cc3[C@@H]21	none
C[C@H](CO)N1C[C@H](C)[C@H](CN(C)C(=O)Nc2ccccc2F)Oc2cc(-c3cccc(C#N)c3)ccc2S1(=O)=O	none
COc1cccc(S(=O)(=O)Nc2ccc3c(c2)OC[C@H](C)N(Cc2ccccc2F)C[C@H](C)[C@@H](OC)CN(C)C3=O)c1	none (no result: T cruzi growth-1)
C[C@@H]1CN([C@@H](C)CO)C(=O)c2cccc(NC(=O)c3ccncc3)c2O[C@@H]1CN(C)Cc1ccc(C(=O)Nc2ccccc2N)cc1	T cruzi growth-1 inconclusive | T cruzi growth-2 inactive | T cruzi growth-3 inactive | 3T3 cytotox inactive | NIH3T3 tox 2 67.3
CC(C)CC#Cc1ccc2c(c1)O[C@H](CN(C)C(=O)c1ccccc1)[C@H](C)CN([C@H](C)CO)S2(=O)=O	none (no result: T cruzi growth-1)
OC[C@H]1[C@H](c2ccc(-c3ccc(F)cc3)cc2)[C@H]2CN(Cc3cccnc3)CCCCN21	none
Cc1ccc(S(=O)(=O)Nc2ccc3c(c2)C(=O)N([C@H](C)CO)C[C@H](C)[C@@H](CN(C)S(=O)(=O)c2ccc(F)cc2)OCCCC[C@@H](C)O3)cc1	none (no result: T cruzi growth-1)
C[C@H]1CN([C@@H](C)CO)C(=O)c2cc(Br)cnc2O[C@H]1CN(C)C(=O)C1CCOCC1	none
COc1cccc(NC(=O)N(C)C[C@@H]2Oc3cc(C#CC4(O)CCCC4)ccc3S(=O)(=O)N([C@@H](C)CO)C[C@H]2C)c1	none (no result: T cruzi growth-1)
O=C(C[C@H]1CC[C@H]2[C@@H](COC[C@@H](O)CN2Cc2cc(F)ccc2F)O1)NCc1ccc(F)cc1	none (no result: C diff growth)
C[C@@H]1CN([C@H](C)CO)C(=O)c2cccc(NC(=O)c3ccncc3)c2O[C@H]1CN(C)Cc1ccc(C(=O)Nc2ccccc2N)cc1	T cruzi growth-1 99.6 | T cruzi growth-2 106.5 | T cruzi growth-3 inactive | 3T3 cytotox inactive | NIH3T3 tox 2 inactive
C[C@H](CO)N1C[C@H](C)[C@H](CN(C)CC2CC2)Oc2cc(C#Cc3ccccn3)ccc2S1(=O)=O	none
CC=Cc1ccc2n(c1=O)C[C@@H]1[C@@H](CO)[C@H](C(=O)NCC(F)(F)F)[C@H]2N1C(=O)C1CCCCC1 (mixture of isomers)	none
COc1cccc(S(=O)(=O)Nc2ccc3c(c2)C(=O)N(C)C[C@@H](OC)[C@@H](C)CN(Cc2ccccc2F)[C@@H](C)CO3)c1	none (no result: C diff growth, T cruzi growth-1)
O=C(NC[C@H]1CC[C@@H]2[C@@H](CN2Cc2cc(-c3ccccc3)on2)O1)c1ccc2c(c1)OCO2	none (no result: T cruzi growth-1)
COc1cccc(C#Cc2ccc3c(c2)O[C@H](CN(C)C)[C@@H](C)CN([C@@H](C)CO)S3(=O)=O)c1	none (no result: T cruzi growth-1)
C[C@H]1CN([C@@H](C)CO)S(=O)(=O)c2ccc(C#Cc3ccccn3)cc2O[C@@H]1CN(C)Cc1ccc(F)cc1	T cruzi growth-1 129.7 | T cruzi growth-2 96.3 | T cruzi growth-3 inactive | 3T3 cytotox 41.8 | NIH3T3 tox 2 84.8
O=C(C[C@@H]1CC[C@@H]2[C@H](COC[C@@H](O)CN2C(=O)Nc2cccc(Cl)c2)O1)NCC1CCCCC1	none
CN1c2ccc(-c3ccc(F)cc3)cc2[C@H]2[C@H](CCN2C(=O)c2ccncc2)[C@@H]1CO	T cruzi growth-1 inconclusive | T cruzi growth-2 110 | T cruzi growth-3 inactive | 3T3 cytotox inactive | NIH3T3 tox 2 inconclusive
O=C(NCc1ccc(F)cc1)[C@@H]1[C@@H](CO)[C@@H]2Cn3c(cccc3=O)[C@@H]2N1C(=O)C1CC1	none
C[C@@H]1CN([C@@H](C)CO)C(=O)Cc2cc(NC(=O)Nc3cccc4ccccc34)ccc2O[C@@H]1CN(C)Cc1ccc(-c2ccccc2)cc1	T cruzi growth-1 103 | T cruzi growth-2 108 | T cruzi growth-3 inactive | 3T3 cytotox inactive | NIH3T3 tox 2 inconclusive
C[C@@H]1CN([C@@H](C)CO)C(=O)CCCn2nncc2CO[C@@H]1CN(C)C(=O)c1ccc2ccn(C)c2c1	none
N#Cc1ccc(-c2ccc3c(c2)[C@@H]2[C@@H](CCN2C(=O)c2ccncc2)[C@H](CO)N3)cc1	none
CCCC(=O)Nc1ccc2c(c1)OC[C@H](C)N(C(=O)c1cccnc1)C[C@@H](C)[C@H](OC)CN(C)C2=O	T cruzi growth-1 100 (no result: C diff growth) | T cruzi growth-2 inactive | T cruzi growth-3 inactive | 3T3 cytotox inactive | NIH3T3 tox 2 inactive
COc1ccc(NC(=O)Nc2ccc3c(c2)C(=O)N([C@@H](C)CO)C[C@@H](C)[C@H](CN(C)S(=O)(=O)c2ccc(Cl)cc2)OCCCC[C@@H](C)O3)cc1	T cruzi growth-1 113.1 | T cruzi growth-2 106.8 | T cruzi growth-3 106.8 | 3T3 cytotox inactive | NIH3T3 tox 2 inactive
C[C@@H]1CN([C@H](C)CO)S(=O)(=O)c2ccc(C3=CCCC3)cc2O[C@H]1CN(C)Cc1cccnc1	T cruzi growth-1 101 | T cruzi growth-2 inactive | T cruzi growth-3 inactive | 3T3 cytotox inconclusive | NIH3T3 tox 2 36
CNC[C@H]1OCCCC[C@H](C)Oc2ccc(NC(=O)c3ccncc3)cc2C(=O)N([C@H](C)CO)C[C@@H]1C	none
COCC(=O)N1CC2(CN(C(=O)NC(C)C)C2)c2c(n(C)c3cc(OC)ccc23)[C@H]1CO	none (no result: T cruzi growth-1)
C/C=C/c1ccc([C@@H]2[C@@H](CO)N(C(C)=O)[C@H]2CN(CC)C(=O)CC)cc1	T cruzi growth-1 101 | T cruzi growth-2 106 | T cruzi growth-3 inactive | 3T3 cytotox inactive | NIH3T3 tox 2 inactive
C[C@H]1CN([C@@H](C)CO)C(=O)CCCn2cc(nn2)CO[C@@H]1CN(C)C(=O)Cc1ccccc1	T cruzi growth-1 131! | T cruzi growth-2 inactive | T cruzi growth-3 inactive | 3T3 cytotox inactive | NIH3T3 tox 2 inactive
Cc1noc(C)c1S(=O)(=O)Nc1ccc2c(c1)C(=O)N([C@@H](C)CO)C[C@H](C)[C@@H](CN(C)Cc1ccc(C(=O)Nc3ccccc3N)cc1)O2	none (no result: T cruzi growth-1)

Bioassay records from PubChem BioAssay.
